Outcome data for 37 compounds are collected here from PubChem BioAssay AID504773 (Broad Institute, 2011).

In this test the target is Golgi-associated PDZ and coiled-coil motif-containing protein (Homo sapiens) (UniProt Q9HD26). Description: potency against CAL PDZ-peptide interaction – biochemical, fluorescence polarization, Cerulean-tagged CAL PDZ, cherry-picks, dose response (AID 504773). Background: Fluorescence polarisation rises when a labelled molecule tumbles more slowly, as on binding a larger partner.

Results with a measured potency or affinity are listed apart. Calls of active or inactive are those of the source.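 How the source made its calls: active means polarization signal falls with dose and the fitted half-maximal concentration is at or below ten times the sample's top valid dose; inconclusive means flat curve at 30 to 70% inhibition, or poor fit; inactive means signal rises, flat within 30%, or potency beyond limit.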

As to `COc1ccc(S(=O)(=O)N2CCOCC2)cc1NC(=O)CN1CCCCCC1`, the compound was classed as inactive.

Turning to `O=C(c1cccs1)N1CCN(C(=O)N2CCOCC2)CC1`, the result was inactive.

As for `Cc1cccc(C)c1NC(=S)NC(=O)c1ccc(Br)o1`, the outcome was inactive.

Consider `FC(F)(F)Oc1ccc(NC(=S)NCCCN2CCOCC2)cc1`, for which the outcome was inactive.

With `CN(C)CCNC(=O)COc1cccc2c1OC(C)(C)C2`, the call was inactive.

For the compound `Cc1ccc2nc(NCc3ccc(F)cc3)c3nncn3c2c1`, the outcome was inactive.

In the case of `COc1ccc(CC(=O)NNC(=O)CCc2ccccc2)cc1OC`, the outcome was inactive.

For the compound `O=C(Nc1ccc([N+](=O)[O-])cc1)Nc1cnccn1`, the compound was classed as inactive.

With `COc1cc(C(=O)NC(C)CCc2ccccc2)cc(OC)c1OC` (configuration not stated), the compound was classed as inactive.

Turning to `O=C(/C=C/c1cccs1)Nc1scc(-c2ccccc2)c1C(=O)O`, the call was inactive.

`O=C(NNC(=S)NC(=O)c1ccc(Br)cc1)c1ccc([N+](=O)[O-])cc1`: the result was inactive.

For `COc1ccc(C(=O)NC2(C(F)(F)F)C(=O)Nc3c2c(=O)[nH]c(=O)n3CCc2ccc(OC)c(OC)c2)cc1` (configuration not stated), the call was inactive.

For the compound `O=C(NCc1ccccn1)Nc1ccc(F)c(Cl)c1`, the outcome was inactive.

As for `Cc1ccc(CN2CCN(Cc3nc4ccccc4nc3C)CC2CCO)cc1` (configuration not stated), the call was inactive.

In the case of `N#C/C(=C\c1c[nH]c2ccccc12)C(=O)NC1CC1`, the call was inactive.

With `CCOC(=O)c1ccc(N=C2SC(C(=O)NC)CC(=O)N2Cc2ccc(F)cc2)cc1` (configuration not stated), the compound was called inactive.

On to `Cc1c(NC(=O)CN2CCC(C(N)=O)CC2)cccc1[N+](=O)[O-]`, for which the compound was classed as inactive.

Take `CCOc1ccc(C(=O)NC2CC3CCCC(C2)N3Cc2ccccc2)cc1` (configuration not stated): the call was inactive.

As for `Cc1cc(C)c(OCC(=O)OC(C)C(=O)NC2CC2)c(C)c1` (configuration not stated), the result was inactive.

For `Cc1ccc(S(=O)(=O)N2CCN(C(=O)c3ccccn3)CC2)cc1`, the call was inactive.

In the case of `CCOC(=O)c1c(CN2CCOCC2)oc2ccc(OC(C)=O)cc12`, the outcome was inactive.

`C=CCNC(=O)CC1Nc2c3ccccc3nc(=S)n2C1=O` (configuration not stated): the outcome was inactive.

As to `CCN(CC)CCC(=O)N1c2ccccc2CCc2ccc(NC(=O)OC(C)C)cc21`, the compound was classed as inactive.

As to `O=C(Nc1nc2ccccc2[nH]1)c1cc2ccccc2o1`, the outcome was inactive.

For the compound `CCOC(=O)c1nc(NCCc2ccccc2)sc1C`, the compound was classed as inactive.

For `Cc1ccc(CNC2CCCCC2)s1`, the call was inactive.

For `Cc1nn(C)c(C)c1S(=O)(=O)N1CCC(CO)(CC2CCCCO2)CC1` (configuration not stated), the outcome was inactive.

Turning to `O=C(NCCN1C(=O)S/C(=C\c2ccc(Cl)c(Cl)c2)C1=O)C1COc2ccccc2O1` (configuration not stated), the compound was called inactive.

Regarding `CCn1ncc(Br)c1C(=O)Nc1cccc(F)c1`, the outcome was inactive.

Turning to `CCOC(=O)c1ccc(NC(=S)N2CCCC(C(=O)N3CCCC3)C2)cc1` (configuration not stated), the outcome was inactive.

For the compound `O=C(OCc1ccc(Br)cc1)c1cccnc1`, the result was inactive.

`CC12CCC(C(=O)N(CCCN3CCN(Cc4ccccc4)CC3)C1=O)C2(C)C` (configuration not stated): the compound was called inactive.

Take `O=C(CSc1nccc(=O)[nH]1)Nc1ccc(Oc2ccccc2)cc1`: the outcome was inactive.

With `O=C(C=Cc1ccccc1)c1cc(Br)ccc1O`, the compound was called inactive.

As to `O=[N+]([O-])c1ccccc1S(=O)(=O)NC1CCCCCCC1`, the outcome was inactive.

Consider `CCN1C(=O)CS/C1=N\S(=O)(=O)c1ccc(Cl)cc1`, for which the result was inactive.

Take `O=C(c1cc(Br)ccc1Cl)N1CCN(c2ccccn2)CC1`: the compound was classed as inactive.
